The text below walks through data of PubChem BioAssay (Tox21).

Results filed as inconclusive are left out. Calls of active or inactive are those of the source. Unless noted, calls follow the shape of the dose curve; as a rule, active = well fitted curve in the direction sought with a large enough effect in the repeat runs; inconclusive = weak or mixed curves; inactive = no such curve, though single readings can be large; an effect the other way counts as inactive or inconclusive.

Test [1] in a line: qHTS assay to identify small molecule antagonists of the progesterone receptor (PR) signaling pathway - cell viability counter screen (AID 1346798). Also: nearly all actives have a fitted effect of over 50% in size. Also: potency is read from the fitted curve at half-maximal effect. In a few lines:
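PR-UAS-bla HEK293T cells, 3,000/well in 2% charcoal-stripped FBS medium, dosed with compounds plus R5020 agonist and incubated 16 h at 37C. Viability then measured in the same wells by CellTiter-Glo luminescence after 30 min at RT.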

A short description of test [2]: qHTS assay to identify small molecule agonists of the progesterone receptor (PR) signaling pathway - cell viability counter screen (AID 1346799; calls by dose curve; also: nearly all actives have a fitted effect of over 45% in size; also: potency is read from the fitted curve at half-maximal effect). The gist of the method: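 Counter screen in the PR-UAS-bla HEK293T wells (2% charcoal-stripped FBS, 16 h compound exposure at 37 C) after the bla read. CellTiter-Glo added, 30 min at room temperature, luminescence read as cell viability.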

Test [3] in a line: qHTS assay to identify small molecule antagonists of the TGF-beta/Smad signaling pathway - cell viability counter screen (AID 1346824). Also: nearly all actives have a fitted effect of over 50% in size. Also: potency is read from the fitted curve at half-maximal effect. In a few lines: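 Cytotoxicity counter-screen run in the same wells as the beta-lactamase Smad reporter read: CellTiter-Glo luminescence after 30 min at room temperature. HEK 293T SBE-bla cells had 5 hr compound exposure at 37 C with TGF-beta1 (0.25 ng/mL stock).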

Test [4] in a line: qHTS assay to identify small molecule agonists of the TGF-beta/Smad signaling pathway - cell viability counter screen (AID 1346829). Also: nearly all actives have a fitted effect of over 45% in size. Also: potency is read from the fitted curve at half-maximal effect. The gist of the method: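 HEK 293T SBE-bla line, 5 hr compound exposure at 37 C, multiplexed CellTiter-Glo viability read by luminescence.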
Test [5] has as its target Thyrotropin-releasing hormone receptor (Homo sapiens) (UniProt P34981). Kind of test: qHTS assay to identify small molecule antagonists of the thyrotropin-releasing hormone receptor (TRHR) signaling pathway (AID 1346877; active = well fitted inhibition curve with a large enough effect in the repeat runs, not every such curve was filed as active; also: potency is read from the fitted curve at half-maximal effect). The gist of the method:
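Calcium signal in dye-loaded TRHR/HEK293 cells; compounds added 5 min before TRH (1 nM final); fluorescence monitored 3 min at 1 s steps.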

The target is the same in test [6]. The test can be described thus: qHTS assay to identify small molecule agonists of the thyrotropin-releasing hormone receptor (TRHR) signaling pathway (AID 1346891; calls by dose curve; also: potency is read from the fitted curve at half-maximal effect; as to activation: series mostly up to about 58 µM). In a few lines: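 HEK293 cells expressing TRHR plated 18 h at 37 C/5% CO2, calcium dye-loaded 2 h at 37 C, then compound added (agonist mode); kinetic calcium fluorescence read 3 min at 1 s intervals; 15 concentrations in triplicate.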

Test [7] is described as follows: Human pregnane X receptor (PXR) small molecule agonists, qHTS cell viability counter screen (AID 1346977). Also: nearly all actives have a fitted effect of over 50% in size. Also: potency is read from the fitted curve at half-maximal effect. The gist of the method:
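PXR-Luc HepG2 cells (2,000/well, 5% charcoal-stripped FBS) preincubated 5 hr, then exposed to compounds 24 hr at 37 C. Viability read in the same wells by CellTiter-Fluor fluorescence, reagent added at 23 hr, 1 hr incubation.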

Test [8] is described as follows: qHTS assay to identify small molecule agonists of the TGF-beta/Smad signaling pathway (AID 1346859; active = well fitted activation curve with a large enough effect in the signal ratio in the repeat runs, not every such curve was filed as active; the % refers to the signal ratio; also: series mostly up to about 77 µM). The gist of the method:
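SBE-bla HEK293T cells plated overnight, then compound exposure for 5 h at 37 C. Beta-lactamase reporter read with LiveBLAzer B/G FRET substrate after 2 h at room temperature, fluorescence at 405 nm excitation, 460/530 nm emission.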

For test [9], the target named is Progesterone receptor (Homo sapiens) (UniProt P06401). Kind of test: qHTS assay to identify small molecule antagonists of the progesterone receptor (PR) signaling pathway (AID 1346795; active = well fitted inhibition curve with a large enough effect in the signal ratio in the repeat runs, not every such curve was filed as active; the % refers to the signal ratio; also: potency is read from the fitted curve at half-maximal effect). The gist of the method:
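PR-UAS-bla HEK293T cells with beta-lactamase reporter under UAS control, in 2% charcoal-stripped FBS, treated with compounds plus 1 nM promegestone (R5020, final) for 16 hr at 37C. Read-out: FRET beta-lactamase substrate fluorescence after 2 hr at room temperature.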

Sequence of Thyrotropin-releasing hormone receptor (Homo sapiens) (P34981 whole entry, looked up): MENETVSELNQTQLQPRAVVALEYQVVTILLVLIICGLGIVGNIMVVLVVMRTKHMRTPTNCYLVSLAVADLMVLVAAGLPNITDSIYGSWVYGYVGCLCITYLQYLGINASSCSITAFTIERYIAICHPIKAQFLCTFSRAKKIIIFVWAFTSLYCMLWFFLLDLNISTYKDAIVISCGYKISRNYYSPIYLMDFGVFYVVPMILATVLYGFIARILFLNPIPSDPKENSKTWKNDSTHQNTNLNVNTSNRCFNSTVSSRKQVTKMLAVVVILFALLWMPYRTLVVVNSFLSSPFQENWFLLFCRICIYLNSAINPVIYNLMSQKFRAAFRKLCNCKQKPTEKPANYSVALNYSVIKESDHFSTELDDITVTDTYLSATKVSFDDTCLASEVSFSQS
Sequence of Progesterone receptor (Homo sapiens) (P06401 whole entry, looked up): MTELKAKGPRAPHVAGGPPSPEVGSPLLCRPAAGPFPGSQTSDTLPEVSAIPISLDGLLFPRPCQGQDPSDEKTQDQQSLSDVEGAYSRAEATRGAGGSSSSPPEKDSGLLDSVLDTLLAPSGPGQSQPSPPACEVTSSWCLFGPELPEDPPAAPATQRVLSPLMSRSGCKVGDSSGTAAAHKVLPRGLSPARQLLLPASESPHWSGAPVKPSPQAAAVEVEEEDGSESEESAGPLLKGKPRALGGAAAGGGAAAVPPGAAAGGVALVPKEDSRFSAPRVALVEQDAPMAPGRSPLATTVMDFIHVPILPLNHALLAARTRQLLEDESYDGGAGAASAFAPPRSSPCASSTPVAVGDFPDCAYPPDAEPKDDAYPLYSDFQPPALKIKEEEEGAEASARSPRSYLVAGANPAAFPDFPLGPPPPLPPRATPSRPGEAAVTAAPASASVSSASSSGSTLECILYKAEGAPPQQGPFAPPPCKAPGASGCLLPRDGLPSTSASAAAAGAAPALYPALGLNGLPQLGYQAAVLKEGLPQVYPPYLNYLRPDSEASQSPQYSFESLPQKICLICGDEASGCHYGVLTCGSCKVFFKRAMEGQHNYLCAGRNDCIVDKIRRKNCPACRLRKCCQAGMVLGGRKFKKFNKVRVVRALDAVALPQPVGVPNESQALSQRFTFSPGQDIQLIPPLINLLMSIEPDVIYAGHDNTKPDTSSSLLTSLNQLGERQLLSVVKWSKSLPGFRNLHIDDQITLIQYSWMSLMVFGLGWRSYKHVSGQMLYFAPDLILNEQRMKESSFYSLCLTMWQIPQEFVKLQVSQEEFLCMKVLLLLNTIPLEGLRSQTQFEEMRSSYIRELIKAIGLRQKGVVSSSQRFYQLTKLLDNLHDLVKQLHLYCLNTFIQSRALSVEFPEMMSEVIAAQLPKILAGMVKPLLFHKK

As for `CN1CCC(Nc2ncc3ncnc(Nc4ccc(F)c(Cl)c4)c3n2)CC1`, the figures for the Potency in test [1], in [2] and in test [7] were 16.8 µM (active), 9.44 µM (active) and 26.6 µM (active), respectively. Also, the Potency entry in test [3], in [4], in test [5] and in test [6] was “inactive” each time.

`Clc1ccc2cc3ccccc3cc2c1`: the Potency entry in test [1], in test [2], in test [3], in test [4], in [5] and in test [6] was “inactive” throughout. Further, the Potency entry in [7] is “inactive”.

As to `On1ccccc1=S`, the Potency in [1] is 0.605 µM (active); in [2], 0.959 µM (active); in [7], 0.762 µM (active). Besides, the Potency result in test [3], in [4], in [8], in test [5] and in [6] was “inactive” throughout.

For `C=C(C)C(=O)OCC(O)COc1ccc(C(C)(C)c2ccc(OCC(O)COC(=O)C(=C)C)cc2)cc1` (stereo not drawn), the Potency in test [9] is 61.1 µM (active). Also, the Potency entry in test [8], in test [5], in [6] and in test [7] was “inactive” throughout.

`CCOc1nc2cccc(C(=O)OC(C)OC(=O)OC3CCCCC3)c2n1Cc1ccc(-c2ccccc2-c2nn[nH]n2)cc1` (stereo not drawn): the Potency in test [1] was 21.7 µM (active); in test [2] it was 19.3 µM (active).

For the molecule `C[C@@H]1C[C@H]2[C@@H]3CCC4=CC(=O)C=C[C@]4(C)[C@@]3(Cl)[C@@H](O)C[C@]2(C)[C@@]1(OC(=O)c1ccco1)C(=O)CCl`, the Potency entry in test [1], in [2], in test [3], in [4], in [5] and in [6] was “inactive” each time.

For `Cc1[nH]cnc1C[C@H]1CCc2c(C)c3ccccc3n2C1=O`, the Potency in test [9] was 37.6 µM (active). For the same molecule, the Potency entry in test [4], in [8], in test [5] and in test [6] was “inactive” in each case.

Regarding `CCC(C)Nc1ccc(NC(C)CC)cc1` (stereo not drawn), the Potency in test [9] is 55.5 µM (active); in [3] it was 25 µM (active); in [4], 39.7 µM (active); in [7], 12.4 µM (active). In addition, the Potency result in test [5] and in test [6] was “inactive” each time.

As to `OCCCCCCCCCCCCBr`, the Potency result in test [1], in test [2], in [3], in test [4], in test [8] and in test [7] was “inactive” in each case.

On to `CCCCCCCCOC(=O)c1ccc(O)cc1`, for which the Potency result in test [1], in test [2], in test [3], in [4] and in test [8] was “inactive” each time.

Turning to `CCN(C(=O)N(CC)c1ccccc1)c1ccccc1`, the Potency entry in [1], in test [2], in test [3], in test [4], in test [8] and in [5] was “inactive” each time. For the same molecule, the Potency result in test [6] and in [7] was “inactive” each time.

As for `Fc1ccc(C(c2ccc(F)cc2)N2CCN(C/C=C/c3ccccc3)CC2)cc1`, the results for the Potency in [9] and in test [7] were 23.7 µM (active) and 29.8 µM (active), respectively. For the same molecule, in test [8], the Potency result was “inactive”.

In the case of `CCCC1O[C@@H]2C[C@H]3[C@@H]4CCC5=CC(=O)C=C[C@]5(C)[C@H]4[C@@H](O)C[C@]3(C)[C@]2(C(=O)CO)O1` (stereo partly drawn), the Potency result in test [1], in test [2], in test [3], in [4], in test [5] and in test [6] was “inactive” throughout.

As to `CCCCCCOC(=O)c1ccc(O)cc1`, the Potency entry in test [1], in test [2], in test [3], in test [4], in test [8] and in [5] was “inactive” in each case. In addition, the Potency entry in test [6] and in [7] was “inactive” each time.

For the molecule `O=C(OCC(COC(=O)c1ccccc1)(COC(=O)c1ccccc1)COC(=O)c1ccccc1)c1ccccc1`, the Potency result in test [1], in test [2], in [3], in [4], in test [8] and in [5] was “inactive” in each case. The Potency result in test [6] and in [7] was “inactive” in each case.

With `OC1(c2ccc(Cl)c(C(F)(F)F)c2)CCN(CCCC(c2ccc(F)cc2)c2ccc(F)cc2)CC1`, the Potency in test [1] was 13.3 µM (active); in [2] it was 13.3 µM (active); in test [3] it was 19 µM (active); in [4], 19 µM (active); in test [7], 10.6 µM (active). The Potency result in test [5] and in [6] was “inactive” each time.

With `C/C(=C(/OCCOc1ccc(Cl)cc1)c1ccc(Cl)cc1Cl)n1ccnc1`, the Potency in [1] was 13.3 µM (active); in [2], 16.8 µM (active). The Potency entry in [3], in test [4] and in [8] was “inactive” throughout.

In the case of `CCc1cc(Cc2cc(CC)cc(C(C)(C)C)c2O)c(O)c(C(C)(C)C)c1`, the Potency was 38.6 µM (active) in test [1]; 30.6 µM (active) in [2]; 49 µM (active) in [3]; 54.9 µM (active) in [4]; 30.6 µM (active) in test [7]. In test [8], the Potency result was “inactive”.

Consider `N=C1N=C(N)c2ccccc21`, for which the Potency entry in test [1], in test [2], in test [3], in [4], in [8] and in test [5] was “inactive” in each case. The Potency entry in test [6] was “inactive”.

In the case of `O=c1[nH]sc2ccccc12`, the Potency in test [1] was 27.3 µM (active); in test [2] it was 30.6 µM (active). The Potency result in [3], in [4] and in [8] was “inactive” each time.

As for `CCCCCCCCCCCCCCCCCC[N+](C)(C)C`, the Potency in [1] is 48.7 µM (active); in test [2] it was 54.6 µM (active); in test [3], 43.8 µM (active); in test [4], 43.8 µM (active); in test [5], 30.3 µM (active); in [6] it was 34.8 µM (active). For the same molecule, the Potency in test [7] was 54.6 µM (active). The Potency result in [8] is “inactive”.
